Test results from PubChem BioAssay.

Experiment: small-molecule binders of probe aInhba, primary screen, biochemical, small-molecule microarray, 635/667 nm fluorescence (AID 1148);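 further: score merges 667nm spot fluorescence with signal-to-noise for antibody binding to printed compounds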
Conditions: higher = more signal
`C=CC[C@H](OC(=O)Nc1ccc(SC)cc1)c1ccc(O)c2ccccc12` showed a composite z-score of -0.101. Molecule `O=C1O[C@@H](c2ccccc2)[C@@H](c2ccccc2)N2[C@@H](c3ccc(OCCO)cc3)[C@]3(C(=O)Nc4ccc(C#CC5=CCCCC5)cc43)[C@@H](C(=O)NC[C@H](O)c3ccccc3)[C@H]12` has a composite z-score of 0.853. With `O=C1O[C@H](c2ccccc2)[C@H](c2ccccc2)N2[C@H]1[C@@H](C(=O)O)[C@]1(C(=O)Nc3ccc(C#CCCO)cc31)[C@H]2c1ccccc1OCCO` the composite z-score was -0.0986. In the case of `CC(C)c1ccc(NN2C(C(O)c3ccc(C#N)cc3)C=CC3C(=O)N(c4ccccc4)C(=O)C32)cc1` (stereo not given), the composite z-score is reported as 0.41. For `C[N+](C)(C)CCCC[C@@H]1NC(=O)[C@@H]2C[C@H](C(=O)NCCCCCCN)[C@H](c3cccc(OCCO)c3)N2C1=O`, the composite z-score was 1.22. Molecule `CC(C)[Si]1(C(C)C)OCc2cc(C3CC3)nc(-c3ccc(Oc4ccccc4)cc3)c21` has a composite z-score of -0.0604. Molecule `COCCOC(=O)N1C(=O)[C@@]2(c3cc(C#CC4(O)CCCCCC4)ccc31)[C@H](c1ccc(O)cc1)N1[C@H](c3ccccc3)[C@H](c3ccccc3)OC(=O)[C@H]1[C@@H]2C(=O)N1CCN(c2ncccn2)CC1` has a composite z-score of -0.0918. For `COC(=O)c1c(CC[C@@H](CO)NC(=O)N[C@@H](C)Cn2cc(-c3ccccn3)nn2)oc(C(C)=O)c1C(=O)OC`, the composite z-score was 0.154. `CCOC(=O)[C@@H]1CCCCN1C(=O)C(=O)OC` gave a composite z-score of 0.0118. With `CN(C)c1ccc(C(O)C2C=CC3C(=O)NC(=O)C3N2Nc2ccccn2)cc1` (stereo not given) the composite z-score was -0.152. With `CC#CCO[Si](C#Cc1ccccc1)(C(C)C)C(C)C` the composite z-score was -0.106. In the case of `CC(=O)N1CC2(CC2)CC1c1ccccc1` (stereo not given), the composite z-score is reported as 0.507. `COCCOC(=O)N1C(=O)[C@@]2(c3cc(C#CCC(C(=O)OC)C(=O)OC)ccc31)[C@H](c1ccc(OCCO)cc1)N1[C@H](c3ccccc3)[C@H](c3ccccc3)OC(=O)[C@H]1[C@@H]2C(=O)N1CCc2cc(OC)c(OC)cc2C1` showed a composite z-score of -0.0087. `C=CCC(OC(C)=O)[C@@H]1[C@@H](N(Cc2cccc3ccccc23)C(=O)Cc2ccc(F)cc2)c2cc(OCCCO)ccc2N1C(=O)c1ccc2ccccc2c1` (stereo not given in full) gave a composite z-score of -0.0774. With `CN1C2C=C(CCCO)C(C3C(=O)N(C(N)=O)C(=O)C32)C1C1CC1` (stereo not given) the composite z-score was -0.0963. Molecule `CCCN1C(=O)[C@]2(Cc3ccccc31)N=C(c1ccc(OCCCO)cc1)O[C@@H]2c1ccccc1` has a composite z-score of -0.0087. `NCCCCCNC(=O)[C@@H]1C[C@@H]2C(=O)N[C@@H](CCCCN)C(=O)N2[C@@H]1c1ccc(O)cc1` gave a composite z-score of 0.217. `Cc1ccc(C(C)CC(O)C2C=CC3C(=O)N(c4ccccc4)C(=O)C3N2Nc2ccccc2)o1` (stereo not given) gave a composite z-score of 0.0792. Molecule `CCCNC(=O)[C@@H]1c2ccccc2C(=O)N(Cc2ccc(OC(F)(F)F)cc2)[C@H]1c1ccc(CO)cc1` has a composite z-score of -0.0963. In the case of `CC(C)C(CO)N1C(=O)[C@@H]2[C@H]3C(=O)OCC=C[C@H]3OC23C=CCN(c2ccc(Cl)cc2)C(=O)[C@@H]13` (stereo not given in full), the composite z-score is reported as -0.0987. In the case of `CC(C)c1ccc(NN2C(C(O)c3ccc(F)cc3)C=CC3C(=O)N(c4ccccc4)C(=O)C32)cc1` (stereo not given), the composite z-score is reported as 0.324. For `OCCCC1=CC(c2ccc(CN3CCCC3)cc2)N(Cc2cc3c(cc2Br)OCO3)CC1` (stereo not given), the composite z-score was -0.152. `COc1cc2c(cc1O)C(c1cccs1)N(Cc1cc3c(cc1Br)OCO3)CC2` (stereo not given) gave a composite z-score of 0.0268. For `CCCNC(=O)[C@@]1(Sc2ccc(C)cc2)CC(=O)N(C2Cc3ccccc3C2)[C@@H]1c1ccc(CO)cc1I`, the composite z-score was 0.27. Work on `CC(C)=C1C(=O)C(c2ccccc2)=C2CN3C(=O)N(CCc4ccccc4)C(=O)[C@]3(Cc3ccc(C(F)(F)F)cc3)[C@H]21` yielded a composite z-score of 0.23. In the case of `COc1cccc(C)c1NC(=O)O[C@H]1[C@H](OC(=O)Nc2ccccc2-c2ccccc2)[C@H](OC(=O)Nc2ccccc2-c2ccccc2)[C@@H](OC)O[C@@H]1CO`, the composite z-score is reported as 0.0128. Work on `COCCCNC(=O)[C@@]1(CCC(=O)OC(C)(C)C)N=C(c2ccc(OCCCO)cc2)O[C@H]1c1ccccc1N=[N+]=[N-]` yielded a composite z-score of 0.545. Molecule `COc1cc2c(cc1O)C(c1ccc(CN3CCCC3)cc1)N(Cc1cc3c(cc1Br)OCO3)CC2` (stereo not given) has a composite z-score of -0.128. `CCCC[C@@H](O)C1=C(COC)C[C@H]2C(=O)N(C)C(=O)[C@H]2[C@H]1CO` showed a composite z-score of -0.128. Molecule `COC(=O)C(CC#Cc1ccc2c(c1)[C@]1(C(=O)N2)[C@H](c2ccc(O)cc2)N2[C@H](c3ccccc3)[C@H](c3ccccc3)OC(=O)[C@H]2[C@@H]1C(=O)NC[C@H](O)c1ccccc1)C(=O)OC` has a composite z-score of 0.0769. With `COC(=O)C1=CC(CCCO)=CC(c2ccc(CN3CCCC3)cc2)N(Cc2cccc(OC(F)(F)F)c2)C=C1C(=O)OC` (stereo not given) the composite z-score was 0.0769. With `NC(=O)NCC#Cc1ccc2c(c1)[C@]1(C(=O)N2)[C@H](c2ccccc2OCCO)N2[C@H](c3ccccc3)[C@H](c3ccccc3)OC(=O)[C@H]2[C@@H]1C(=O)O` the composite z-score was 0.121. Molecule `COC(=O)[C@@H]1N=C(c2ccc(OCCCO)cc2)O[C@@H]1c1ccccc1` has a composite z-score of -0.0762. With `C=CCC(OC(C)=O)[C@@H]1[C@@H](N(Cc2cccc3ccccc23)C(=O)Cc2ccc(OC)cc2)c2cc(OCCCO)ccc2N1C(=O)c1ccc(-c2ccccc2)cc1` (stereo not given in full) the composite z-score was -0.0762. `CC(C)[Si]1(C(C)C)OCc2cc(-c3ccc(-c4ccc(Cl)c(Cl)c4)o3)nc(-c3ccccc3)c21` showed a composite z-score of -0.295.
